Compound activity: PubChem BioAssay, National Center for Advancing Translational Sciences (NCATS)
Rab9 promoter act – activators of Rab9 promoter; Huh7 Rab9 promoter-luciferase reporter, luminescence, 24 h; Potency, µM (highest dose often 9.22 µM), for inactives: at the highest dose activation, negative = inhibition, hits mostly activators; 320,000 tested, 2.8% active; AID 485297; also: % of control where 0% means no effect; nearly all actives have a fitted effect of over 60% in size
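Using Huh7 cells stably transfected with Rab9 promoter–luciferase, compounds were incubated 24 h at 37 °C, 5% CO2; luciferase luminescence was read 10 min after reagent addition.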
ELG1 genotoxic – genotoxicity induction in ELG1-luciferase HEK293T cells; HEK293T ELG1-luciferase reporter, luminescence, 16 h; Potency, µM (highest dose often 46 µM), inactives show top-dose activity change, positive = activation, most hits filed as activators; 330,000 tested, 1.3% active; AID 504466; also: % of control where 0% means no effect; nearly all actives have a fitted effect of over 60% in size
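After overnight (16 hr) compound treatment at 37 °C, ELG1-luciferase HEK293T cells were lysed with ONE-Glo; luminescence quantified 30 min later at room temperature.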
ELG1 DNA repair – inhibitors of ELG1-dependent DNA repair in HEK293T cells; HEK293T ELG1-luciferase reporter, luminescence, 16 h; DNA damage induced by 5-fluorouridine; Potency, µM (series often up to 46.1 µM), inactives show at the highest dose activity change, negative = inhibition, usual class: inhibitors; 330,000 tested, 2.3% active; also: % is scaled to controls: 0 for no effect and ±100 for the full control effect; nearly all actives have a fitted effect of over 55% in size
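Step one: seed 2,000 cells per well. Step two: pin-transfer compound or DMSO alongside 5-fluorouridine. Step three: incubate 16 hr, 37 °C, 5% CO2. Step four: add ONE-Glo, wait 30 min, read luminescence.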
FLuc modulator – inhibits or activates purified firefly luciferase, miR-21 counter-screen. 360,000 tested, 6.9% active. purified FLuc, Km substrates, luminescence inhibition. P08659. Potency, µM (titrated, usually from 57.5 µM), without a hit: at the top dose activity change, negative = inhibition, hits mostly inhibitors. AID 588342;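 also: plate controls were vehicle for no effect and reference inhibitor for full effect; nearly all actives have a fitted effect of over 55% in size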
Target sequence (P08659 whole entry, looked up): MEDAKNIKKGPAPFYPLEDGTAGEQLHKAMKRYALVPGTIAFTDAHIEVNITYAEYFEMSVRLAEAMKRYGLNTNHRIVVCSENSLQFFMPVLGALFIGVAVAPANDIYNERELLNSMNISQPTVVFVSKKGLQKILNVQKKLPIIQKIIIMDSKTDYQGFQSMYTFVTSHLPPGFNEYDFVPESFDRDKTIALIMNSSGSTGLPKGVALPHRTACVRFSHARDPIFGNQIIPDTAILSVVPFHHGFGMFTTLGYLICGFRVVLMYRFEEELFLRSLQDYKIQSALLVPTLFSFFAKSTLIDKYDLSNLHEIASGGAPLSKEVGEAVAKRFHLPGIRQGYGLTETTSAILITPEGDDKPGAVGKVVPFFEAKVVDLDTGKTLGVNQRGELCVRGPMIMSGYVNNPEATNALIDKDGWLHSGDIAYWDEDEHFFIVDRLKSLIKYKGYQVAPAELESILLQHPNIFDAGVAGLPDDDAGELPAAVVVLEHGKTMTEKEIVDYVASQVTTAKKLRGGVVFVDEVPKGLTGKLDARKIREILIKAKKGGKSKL
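Purified P. pyralis luciferase (10nM final) with 10uM D-luciferin and 10uM ATP (Km levels) in 50mM Tris acetate pH 7.5, 10mM Mg acetate, 0.01% Tween-20, 0.05% BSA; qHTS 6-point titration, ~60 µM downward; luminescence read.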
NPC1 promoter act – activates the NPC1 promoter; Huh7 NPC1 promoter luciferase reporter, 24 h; Potency, µM (highest dose often 9.22 µM), for the others: at the highest dose activation, actives largely listed as activators; AID 485313; 320,000 tested, 2.4% active; also: % of control where 0% means no effect; nearly all actives have a fitted effect of over 60% in size
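Stable NPC1-promoter luciferase Huh7 line; cpd (DMSO) 24 h, 37 °C, 5% CO2; Amplite luciferase reagent 10 min RT; luminescence readout. qHTS format.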
SMN2 splice up – increases expression of the SMN2 splice variant. 210,000 tested, 2.8% active. Potency, µM (highest dose often 46.1 µM), without a hit: at the top dose activity change, positive = activation, actives largely listed as activators. HEK293 SMN2-luciferase splicing reporter, luminescence, 30-36 h. AID 1458; also: % of control where 0% means no effect; nearly all actives have a fitted effect of over 55% in size
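HEK293 cells carry an SMN2 minigene-luciferase reporter in which exon 7 inclusion puts luciferase in frame. Cells were seeded at 2000 cells/well, attached for 10-12 hours, then exposed to compounds for 30-36 hours at 37C before ONE-Glo luminescence.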
* hit, by the source's call; ? = inconclusive; . = no result shown. Shown are actives, neighbours in structure and some others; about 9.2% of the full set was active somewhere. Calls follow the shape of the dose curve; as a rule, active = well fitted curve in the direction sought with a large enough effect; inconclusive = small, poorly fitted or top-dose-only effect, or another doubt; inactive = no such curve, though single readings can be large; an effect the other way counts as inactive or inconclusive. Potency is read from the fitted curve at half-maximal effect.

SMILES	Rab9 promoter act	ELG1 genotoxic	ELG1 DNA repair	FLuc modulator	NPC1 promoter act	SMN2 splice up
Cc1ccc(S(=O)(=O)NNC(=O)c2cccc(O)c2)cc1	-12%	0%	4%	-1%	-2%	.
CC(=O)N1CCc2c(sc(NC(=O)C3COc4ccccc4O3)c2C(N)=O)C1 (stereo unspecified)	11%	20%	-7%	-18%	10%	.
COc1cc(NC(=O)Nc2cccc(Cl)c2)c(C(=O)O)cc1OC	-3%	6%	?	27µM*	-7%	.
COc1ccc(Cn2c(=O)c3oc4ccccc4c3n(Cc3cccc(C(F)(F)F)c3)c2=O)cc1	.	.	.	0%	.	.
Cc1nc2ccccc2c2oc(C(=O)NCC3COc4ccccc4O3)cc12 (stereo unspecified)	-15%	-11%	15µM*	-6%	-4%	-51%
COc1cc(CNC(=O)c2cnc(C)cn2)cc(OC)c1	-2%	3%	-1%	-3%	6%	.
Cc1ccc(OCc2ccc(C(=O)O)o2)cc1C	?	?	?	11µM*	?	.
Cc1ccc(-c2nc3nc(C)cc(N4CCN(c5cccc(C)c5)C(C)C4)n3n2)cc1 (stereo unspecified)	.	.	.	8.5µM*	.	2%
c1cc(-c2nnc3sc(C4CCCCC4)nn23)ccn1	-2%	-23%	9.2µM*	3%	6%	-11%
Cn1nccc1C(=O)N/N=C/c1c(O)ccc2ccccc12	-42%	?	?	?	-29%	.
COc1ccccc1-c1nnc(SCC(=O)Nc2ccccc2F)o1	.	.	.	-12%	.	.
Cc1ccc(O)c(NC(=O)c2cc(-c3ccc(F)cc3)on2)c1	27%	8%	?	-13%	?	?
COc1ccc(-c2nn(-c3ccccc3)cc2/C=N/NC(=S)NC(C)C)cc1OC	0%	-1%	12µM*	-18%	-7%	16%
O=C(NNc1nc2c(F)cccc2s1)C1COc2ccccc2O1 (stereo unspecified)	-4%	4%	0%	?	7%	18%
CCN(CC)CCNC(=O)c1ccc(-c2nc(CN3CCc4ccccc43)c(C)o2)cc1	.	.	.	1%	.	.
COc1ccc(-c2cc(C(=O)Nc3cnn(Cc4ccc(F)cc4)c3)no2)cc1OC	.	.	.	2%	.	1%
COc1ccccc1C(=O)O/N=C(\N)c1ccccn1	1.3µM*	?	?	11µM*	1.4µM*	.
O=C(N=C1N=C2C=CC(Br)=CN2Cc2ccccc21)c1ccc([N+](=O)[O-])cc1[N+](=O)[O-]	3.5µM*	?	?	12µM*	3.5µM*	.
COc1cc(/C=C/c2nnc3c4ccccc4ncn23)cc(OC)c1OC	23%	-6%	6.5µM*	?	8%	.
COc1ccc(N2CCN(C(=O)c3cc4ccccc4o3)CC2)cc1	-5%	6%	0%	-1%	10%	.
COc1ccc(-c2cc(C(=O)NC(C)c3ccccc3)c3cc(C(C)C)ccc3n2)cc1 (stereo unspecified)	.	.	.	3%	.	.
S=c1[nH]nc(-c2ccncc2)n1/N=C/c1cn(-c2ccccc2)nc1-c1ccccc1	?	17%	-4%	2.7µM*	21%	.
COc1ccccc1C(=O)Nc1ccccc1OCc1cc(=O)n2c(C)csc2n1	.	.	.	-17%	.	-7%
COc1ccc(-n2ncc3c(N4CCCCC4)ncnc32)cc1	?	0.065µM*	?	0.17µM*	-17%	-111%
CN(C)/C=C/C(=O)c1cnc(-c2ccccc2Cl)s1	1.3µM*	?	?	9.5µM*	2µM*	13µM*
Cc1ccc(S(=O)(=O)NC(C)(C)CSc2nnc(Nc3ccccc3)s2)cc1	0%	-29%	23µM*	-6%	-4%	-32%
CCc1ccc(Oc2c(C(F)(F)F)oc3c(CN4CCCC(C)C4)c(O)ccc3c2=O)cc1 (stereo unspecified)	.	.	.	2%	.	7%
